{"source": "paper PMC7826789", "about": "(International Journal of Molecular Sciences, 2021)", "key": {"[1]": {"system": "MTOR"}, "[2]": {"system": "MAPK14"}, "[3]": {"system": "NEK3"}, "[4]": {"system": "MAPK9"}, "[5]": {"system": "MAPK15"}, "[6]": {"system": "NEK2"}, "[7]": {"system": "MARK3"}, "[8]": {"system": "MAPK8"}, "[9]": {"system": "MEK5"}, "[10]": {"system": "MKNK1"}, "[11]": {"system": "MKNK2"}, "[12]": {"system": "MAPK7"}, "[13]": {"system": "MAPK3"}, "[14]": {"system": "MYLK"}, "[15]": {"system": "MELK"}}, "data": [{"smiles": "COc1ccc(-c2cc3c(C)nc(N)nc3n([C@H]3CC[C@H](O)CC3)c2=O)cn1", "note": "[PFE-PKIS 40]", "values": [{"measurement": "Kinases covered", "setting": "[1]", "value": "MTOR"}]}, {"smiles": "CCc1ccc(Oc2nccc(-c3c(-c4ccc(F)cc4)ncn3C3CCNCC3)n2)cc1", "note": "[SB-242719]", "values": [{"measurement": "Kinases covered", "setting": "[2]", "value": "MAPK14"}]}, {"smiles": "CC(C)C(=O)N[C@@H]1CCN(C(=O)Nc2nc3c(s2)-c2nc(-c4ccccc4Cl)ncc2CC3)C1", "note": "[BI00047804]", "values": [{"measurement": "Kinases covered", "setting": "[3]", "value": "NEK3"}]}, {"smiles": "Fc1ccc(-c2nn3ccccc3c2-c2ccncc2)cc1", "note": "[GW434756X]", "values": [{"measurement": "Kinases covered", "setting": "[2]", "value": "MAPK14"}, {"measurement": "Kinases covered", "setting": "[4]", "value": "MAPK9"}]}, {"smiles": "COCCNC(=O)c1ccc(-c2cc(C(=O)NC3CC3)cc(F)c2C)cc1", "note": "[GW868318]", "values": [{"measurement": "Kinases covered", "setting": "[2]", "value": "MAPK14"}]}, {"smiles": "Nc1nccc(-c2c(-c3ccc(F)cc3)ncn2C2CCN(Cc3ccccc3)CC2)n1", "note": "[SB-219980]", "values": [{"measurement": "Kinases covered", "setting": "[2]", "value": "MAPK14"}, {"measurement": "Kinases covered", "setting": "[4]", "value": "MAPK9"}]}, {"smiles": "O=C(Nc1n[nH]c2cc(-c3ccsc3)ccc12)C1CC1", "note": "[SB-732932]", "values": [{"measurement": "Kinases covered", "setting": "[5]", "value": "MAPK15"}]}, {"smiles": "C[C@@H](Oc1cc(-n2cnc3ccc(OC4CCN(C)CC4)cc32)sc1C(N)=O)c1ccccc1Cl", "note": "[GSK579289A]", "values": [{"measurement": "Kinases covered", "setting": "[6]", "value": "NEK2"}]}, {"smiles": "O=c1[nH]c2cc(Nc3ccc(F)cc3F)ccc2n1CC1CCCCC1", "note": "[BI00601000]", "values": [{"measurement": "Kinases covered", "setting": "[2]", "value": "MAPK14"}]}, {"smiles": "FC1=CC(C3=NC2=CC(OC)=C(OC)C=C2C(N[C@H]4[C@H]([C@](C)(O)C)CNC4)=N3)=C(O)C=C1.Cl.Cl", "note": "[CCT241533]", "values": [{"measurement": "Kinases covered", "setting": "[7]", "value": "MARK3"}]}, {"smiles": "CN(C)C/C=C/C(=O)Nc1ccc(C(=O)Nc2cccc(Nc3ncc(Cl)c(-c4c[nH]c5ccccc45)n3)c2)cc1", "note": "[THZ1]", "values": [{"measurement": "Kinases covered", "setting": "[8]", "value": "MAPK8"}]}, {"smiles": "COc1cc2ncnc(Nc3cccc(Cl)c3F)c2cc1O[C@H]1CC[C@H]([C@@H]2NCCNC2=O)CC1", "note": "[BI00133844]", "values": [{"measurement": "Kinases covered", "setting": "[9]", "value": "MEK5"}]}, {"smiles": "COc1ccc(-c2cc3c(C)nc(N)nc3n([C@H]3CC[C@H](OCCO)CC3)c2=O)cn1", "note": "[PFE-PKIS 29]", "values": [{"measurement": "Kinases covered", "setting": "[1]", "value": "MTOR"}]}, {"smiles": "CCc1nc(-c2cccc(C)c2)c(-c2ccncc2)s1", "note": "[TPKI-106]", "values": [{"measurement": "Kinases covered", "setting": "[2]", "value": "MAPK14"}]}, {"smiles": "CCOc1ccc2c(-c3ccnc(Nc4cccc(C(F)(F)F)c4)n3)cnn2n1", "note": "[GW811761X]", "values": [{"measurement": "Kinases covered", "setting": "[5]", "value": "MAPK15"}]}, {"smiles": "COc1cc2ncnc(Nc3ccc(F)c(Cl)c3)c2cc1O[C@H]1CC[C@H](N)CC1", "note": "[BIBW3133BS]", "values": [{"measurement": "Kinases covered", "setting": "[9]", "value": "MEK5"}, {"measurement": "Kinases covered", "setting": "[10]", "value": "MKNK1"}]}, {"smiles": "CCCc1cc(N2CCCN(C)CC2)nc2sc3c(N)ncnc3c12", "note": "[BI00604564]", "values": [{"measurement": "Kinases covered", "setting": "[11]", "value": "MKNK2"}]}, {"smiles": "C[C@@H](Oc1cc(-n2cnc3ccc(CN4CCN(C)CC4)cc32)sc1C(N)=O)c1ccccc1C(F)(F)F", "note": "[GSK461364]", "values": [{"measurement": "Kinases covered", "setting": "[6]", "value": "NEK2"}]}, {"smiles": "CCOc1cc(C(=O)N2CCC(N3CCN(C)CC3)CC2)ccc1Nc1ncc2c(n1)N(C1CCCC1)c1ccccc1C(=O)N2C", "note": "[ERK5-IN-1]", "values": [{"measurement": "Kinases covered", "setting": "[12]", "value": "MAPK7"}]}, {"smiles": "O=C1Nc2ccc(I)cc2C1=Cc1cc(Br)c(O)c(Br)c1", "note": "[GW305074X]", "values": [{"measurement": "Kinases covered", "setting": "[13]", "value": "MAPK3"}]}, {"smiles": "Cc1ccc(C(=O)NCC(N)=O)cc1-n1c(C)cc(OCc2ccc(F)cc2F)c(Br)c1=O", "note": "[PFE-PKIS 1]", "values": [{"measurement": "Kinases covered", "setting": "[2]", "value": "MAPK14"}]}, {"smiles": "CNC(=O)c1c(F)cccc1Nc1nc(Nc2cc3c(cc2OC)CCN3C(=O)CN(C)C)nc2[nH]ccc12", "note": "[GSK1838705]", "values": [{"measurement": "Kinases covered", "setting": "[14]", "value": "MYLK"}]}, {"smiles": "CC(C)COC(=O)c1ccc2c(c1)/C(=C/Nc1ccc(S(N)(=O)=O)cc1)C(=O)N2", "note": "[GW416981X]", "values": [{"measurement": "Kinases covered", "setting": "[15]", "value": "MELK"}]}]}
